# Data from PubChem BioAssay AID2685 (National Center for Advancing Translational Sciences (NCATS), 2010).
# Hit rate of the full screen: of about 320,000 compounds, about 2,100 (0.66%) were called active. Not shown: some 53% with an inconclusive outcome. Calls come from the whole dose curve; as a rule, active = well fitted inhibition curve with a large enough effect in the signal ratio, with a control signal flat (not every such curve was filed as active); inconclusive = small, poorly fitted or top-dose-only effect, or effect the other way, or a change in a side signal; inactive = flat fitted curve, though single readings scatter; the % refers to the signal ratio. The full list was thinned out, with actives kept by preference.
# Experiment: qHTS Assay for Lipid Storage Modulators in Drosophila S3 Cells;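 for cell number change: cells counted by Cell Tracker Red CMTPX staining in the red channel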; for lipid storage change, negative = inhibition: % is set by controls: 0 for no effect and ±100 for the full control effect
# Conditions: BODIPY lipid droplet fluorescence, 18-24 h, cells fed with added oleic acid; cell number change: measured here: cell count max response; series mostly up to 46.1 µM; lipid storage change, negative = inhibition: at the top concentration
# How it was run: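 Laser-scanning cytometry quantifies lipid droplet accumulation (500–530 nm total intensity; droplet/cell object ratio) in oleic acid-fed (400 uM added) Drosophila S3 cells treated with a concentration series. 20 uM Triacsin C defined 100% inhibition.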
# Potency is the fitted concentration of half-maximal effect.
SMILES,"lipid storage change, negative = inhibition",cell number change,Potency,outcome
O=C(O)CC(C(=O)Nc1ccc(F)cc1)C1CCCO1 (stereo not drawn),-20.6% (inactive),-13.3%,,
CC(C)C[C@@H](CSc1ccc(Br)cc1)N1CCN(C)CCC1=O,14.2% (inactive),-4.06%,,
COc1cc(/C=N/NS(=O)(=O)c2ccccc2)ccc1OS(=O)(=O)c1ccc(C)cc1,8.09% (inactive),20.6%,,
COc1ccccc1N(CC(=O)NCCc1ccccc1)C(=O)CCC(=O)Nc1nccs1,,-5.22%,2.06 µM (active),
Cc1[nH]n(-c2ccc(Cl)cc2)c(=O)c1N=Nc1cccnc1,2.79% (inactive),8.32%,,
COc1cc(NC(=O)COc2ccccc2Cl)ccc1NC(=O)c1cccs1,,,4.61 µM (active),
Cc1cc(Cl)ccc1NC(=S)NCCCN1CCCC1=O,18.7% (inactive),7.04%,,
CCOc1ccc(N2C(=O)C3ON(c4ccccc4)C(c4ccco4)C3C2=O)cc1 (stereo not drawn),-14.5% (inactive),-16.3%,,
N#Cc1cn(Cc2ccccc2)c(=O)[nH]c1=O,-14.4% (inactive),17.6%,,
Cc1nc2nc(NC(=O)c3ccco3)nn2c(C)c1Cl,6.53% (inactive),16.3%,,
Cc1csc(NC(=O)c2cccc(Cn3nc(C)c(Br)c3C)c2)n1,12.7% (inactive),-7.75%,,
O=C(Nc1cccc(C(F)(F)F)c1)Oc1ccc(Cl)c2cccnc12,,-22.5%,8.2 µM (active),
Cc1ccn(CC(=O)N2CCCC(N3CCN(Cc4ccc5c(c4)OCO5)CC3)C2)n1 (stereo not drawn),7.81% (inactive),8.09%,,
CC(C)N1C/C(=C/c2cccnc2)C(=O)/C(=C/c2cccnc2)C1,,-15.1%,23.1 µM (active),
CCOC(=O)c1sc(=NC(=O)c2cccc(C)c2)n(C)c1C,,,,inactive
CN(C)c1nc(NCc2ccccc2)nc(N/N=C/c2ccccc2F)n1,,,23.1 µM (active),
CCN1CCN(Cc2ccc(OCc3ccccc3)c(OC)c2)CC1,,-5.92%,,inactive
CC(Sc1nc(N2CCOCC2)nc(N2CCOCC2)n1)C(=O)Nc1ccccc1 (stereo not drawn),0.66% (inactive),-7.21%,,
CC(C)[C@H](N)c1cn([C@@H](CC(N)=O)C(=O)N2CCNCC2)nn1,7.43% (inactive),10%,,
CSc1nnc(N2C(=O)C(O)=C(C(=O)c3ccco3)C2c2cccc(Cl)c2)s1 (stereo not drawn),-16.9% (inactive),,,
CC(C)(C)C(=O)NCCN1C(=O)S/C(=C\c2ccc([N+](=O)[O-])cc2)C1=O,,-4.32%,11.6 µM (active),
Cc1cc2n(n1)SC(Nc1cc(Cl)ccc1Cl)N2 (stereo not drawn),-11.4% (inactive),-3.68%,,
COc1ccc2c3n(nc2c1)CCN=C3c1ccc(Cl)cc1,18.2% (inactive),28.7%,,
Cc1ccccc1C(=O)NC1CCN(CC(=O)NCc2ccccc2)CC1,-3.57% (inactive),13.5%,,

SMILES,"lipid storage change, negative = inhibition",cell number change,Potency,outcome
O=C(c1ccc2c(c1)OCO2)C1CCCN(Cc2cc(F)ccc2-n2cccn2)C1 (stereo not drawn),17% (inactive),10%,,
CCOC(=O)C(NC(=O)Nc1ccc(O)cc1)(c1ccccc1)C(F)(F)F (stereo not drawn),2.59% (inactive),14.8%,,
CN(C)S(=O)(=O)N1CCN(C(=O)c2ccccc2)CC1,,10.4%,23.1 µM (active),
CC1(C)N=C(/C=N/O)CN1O,,1.43%,6.51 µM (active),
CCc1ccc(N(CC(=O)NC(C)C)C(=O)CCC(=O)Nc2ccccn2)cc1,,-21%,,inactive
CCN(C(=O)CN1CCCCC1)c1c(N)n(Cc2ccccc2)c(=O)[nH]c1=O,-1.92% (inactive),1.16%,,
CC1CCN(C(=O)c2ccc3c(Cl)c4c(nc3c2)CCCC4)CC1,-0.435% (inactive),2.72%,,
O=C(COC(=O)c1ccc(OC(F)F)cc1)NCCNC(=O)COC(=O)c1ccc(OC(F)F)cc1,1.33% (inactive),-4.4%,,
CCN(CC)CCNC(=O)c1ccc(NC(=O)c2ccc3c(c2)CCC3)cc1,9.17% (inactive),2.22%,,
CCC(C)[C@H](NC(=O)NCCCN1CCOCC1)C(=O)OC (stereo partly drawn),-7.03% (inactive),4.55%,,
CCC(C(=O)Nc1ccc2c(c1)OCCO2)n1c(=O)[nH]c2ccccc2c1=O (stereo not drawn),,-11.6%,,inactive
c1ccc(-c2csc3ncnc(NCCN4CCOCC4)c23)cc1,-15.7% (inactive),-69.5%,,
O=C(CSc1nccn1Cc1ccco1)Nc1ccccc1,-11.6% (inactive),2.09%,,
O=C1NCCN(Cc2ccc(Cl)c(F)c2)C1CC(=O)N1CCCCO1 (stereo not drawn),7.12% (inactive),5.73%,,
COC(=O)c1cc(C(=O)N2CCc3ccccc32)cc([N+](=O)[O-])c1,8.69% (inactive),3.51%,,
Cc1ccc(Nc2cnn(C34CC5CC(CC(CC(=O)O)(C5)C3)C4)c(=O)c2Cl)c(Cl)c1,2.44% (inactive),5.36%,,
Cc1ccc(S(=O)(=O)N(C)c2ccc(C(=O)NCC(c3ccco3)N(C)C)cc2)cc1 (stereo not drawn),,-16.7%,1.64 µM (active),
Nn1c(SCC(=O)Nc2ccc3c(c2)OCO3)nnc1-c1cccc(Cl)c1,-0.669% (inactive),0.909%,,
O=C(Nc1nc(-c2cccs2)cs1)c1ccc([N+](=O)[O-])o1,,-9.47%,2.06 µM (active),
COc1ccccc1N(/N=C1\Sc2ccccc2C1=O)C(C)=O,,3.61%,16.4 µM (active),
CC(C)(C)c1ccc(OCc2nnc(SCC(N)=O)n2N)cc1,,,,inactive
CN(C)C(CNC(=O)c1cc(S(=O)(=O)N(C)c2ccc(F)cc2)ccc1Cl)c1ccco1 (stereo not drawn),19.2% (inactive),,,
COc1ccc(CCNC(=O)C2CCC(=O)N2Cc2ccccc2Cl)cc1OC (stereo not drawn),,-14.8%,,inactive
